# GPR151 activ: activates the human receptor GPR151; Q8TDV0; PathHunter beta-arrestin GPR151 cells, luminescence; activation, % at 11.2 µM; 650,000 tested, 1% active; AID 1508602; in the data active means activation above about 4.9%;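 further: 0% = median of compound wells and 100% = cells with positive control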
# MITF primary: blocks human microphthalmia-associated transcription factor; O75030; AlphaScreen MITF homodimerization, bead proximity signal; inhibition, % at 2.6 µM; 650,000 tested, 0.91% active; AID 1259374; in the data active means inhibition above about 50%;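 further: 0% = vehicle wells with protein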
# TEAD-YAP inh: TEAD-YAP interaction inhibition | 640,000 tested, 1.4% active | AID 1259422 | HEK-TIYL cells, TEAD-Gal4/YAP UAS-luciferase luminescence | inhibition, % at 9.12 µM; in the data active means inhibition above about 32%;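 further: 0% = median of test compound wells and 100% = reference inhibitor wells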
# FBW7 activator: activators of human E3 ligase FBW7; 650,000 tested, 0.13% active; normalized activity (activation), % at 26.1 µM; AlphaScreen FBW7–phospho-cyclin E peptide binding, activator screen; in the data active means normalized activity above about 1.9%;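 further: purified mutant Fbw7 with reduced substrate affinity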
# Target sequence (Q969H0 whole entry, looked up): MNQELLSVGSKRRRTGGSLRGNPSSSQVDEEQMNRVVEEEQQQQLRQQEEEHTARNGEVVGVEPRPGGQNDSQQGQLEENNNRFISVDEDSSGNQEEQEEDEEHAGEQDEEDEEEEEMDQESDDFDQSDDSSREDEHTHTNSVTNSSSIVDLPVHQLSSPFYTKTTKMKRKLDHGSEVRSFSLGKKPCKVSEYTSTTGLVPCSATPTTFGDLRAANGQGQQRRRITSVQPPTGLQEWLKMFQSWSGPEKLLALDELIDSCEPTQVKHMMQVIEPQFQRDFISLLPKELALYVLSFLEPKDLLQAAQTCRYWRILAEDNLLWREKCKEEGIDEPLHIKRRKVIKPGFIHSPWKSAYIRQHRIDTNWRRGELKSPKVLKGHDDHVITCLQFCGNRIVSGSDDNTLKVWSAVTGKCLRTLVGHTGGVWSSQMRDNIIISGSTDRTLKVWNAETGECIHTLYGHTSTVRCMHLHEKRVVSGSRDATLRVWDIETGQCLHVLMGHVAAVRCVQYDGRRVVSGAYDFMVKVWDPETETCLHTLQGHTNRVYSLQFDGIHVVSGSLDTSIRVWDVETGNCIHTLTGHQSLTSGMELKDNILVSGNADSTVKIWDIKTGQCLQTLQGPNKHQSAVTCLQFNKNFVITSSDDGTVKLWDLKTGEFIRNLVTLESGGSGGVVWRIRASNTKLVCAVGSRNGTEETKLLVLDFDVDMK
# GPR151 conf act: confirmation of human GPR151 activators; shares compounds with GPR151 activ; GPR151 PathHunter beta-arrestin cells, luminescence, 90 min; % of EA-reagent control over plate median; activation, % at 11.2 µM; 6,700 tested, under 10 active; AID 1508609;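 active means mean percent activation across replicates above the confirmation screen cutoff of 4.91%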
# GPR119 counter: activates human GPR119 in a GPR151 counter-screen; AID 1508611; GPR119 PathHunter beta-arrestin cells, luminescence, 90 min; 0 = compound-well median, 100 = enzyme-acceptor control; shares compounds with GPR151 activ; activation, % at 11.2 µM; 6,700 tested, 0.3% active;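 active means mean percent activation in the counterscreen above 29.09%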;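 further: counterscreen on off-target GPR119 to flag nonselective hits from the GPR151 activator screen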
# An asterisk follows results filed as active; . = no result shown. The list is not random: actives were taken first. Their share in the collection is about 3.5%.
SMILES,GPR151 activ,MITF primary,TEAD-YAP inh,FBW7 activator,GPR151 conf act,GPR119 counter
Cc1cnn(C)c1C(=O)Nc1c2c(nn1-c1nc3ccccc3s1)CCC2,20*,4,1,0,0,-2
Cc1cc(C)n2cc(CSc3nnc(-c4c[nH]c5ccccc45)o3)nc2n1,-2,-4,-13,0,.,.
O=C(COc1ccc(Cl)cc1)Nc1ccc(-c2cn3cccnc3n2)cc1,8.6*,-6,-5,23*,3,11
CC(c1ccccc1)N1C(=O)C2C(C(=O)Nc3ccc(Cl)cc3)C3C=CC2(O3)C1C(=O)NC1CCCCC1 (configuration not stated),5.2*,-1,4,0,0,1
Clc1nn2cnnc2c2ccccc12,6.9*,0,-2,0,0,-7
c1cncc(CNc2ccn3ncc(-c4cccc5ccccc45)c3n2)c1,0,8,-8,0,.,.
Cc1ccc(CNC(=O)CCCCCn2c(=S)[nH]c3ccc(Br)cc3c2=O)cc1,-1,-10,0,0,.,.
CC1Cc2ccccc2N1C(=O)CN1CCc2ccccc2C1 (configuration not stated),-2,17,12,0,.,.
CC(NC(=O)C1(c2ccc(Cl)cc2)CC1)c1nc(-c2cccnc2)n[nH]1 (configuration not stated),-1,-11,9,0,.,.
CC(=O)Nc1ccc(Nc2ccnc(N3CCc4ccccc4C3)n2)cc1,5.1*,7,28,0,2,28
NC(=NCc1ccccc1)c1cccc([N+](=O)[O-])c1,0,-5,6,0,.,.
COc1ccc(CCNC(=O)CSc2nc3ccccc3c(=O)n2CCCC(=O)NCCc2ccccc2)cc1OC,0,1,1,0,.,.
OCCC1CN(Cc2ccncc2)CCN1Cc1ccccc1F (configuration not stated),6.6*,9,4,0,1,-6
O=C(NNC(=S)NCc1ccccc1)c1ccc(Br)o1,6.3*,3,7,0,-1,-3
CC(Nc1nc(CN(C)C2CCOCC2)nc2ccccc12)c1ccc(F)cc1 (configuration not stated),7.7*,2,3,0,1,8
CCOC(=O)c1cc(N2C(=O)C3C4C=CC(CC4)C3C2=O)ccc1Cl (configuration not stated),10*,4,8,0,0,7
Cc1ccccc1NS(=O)(=O)c1ccc2c(c1)C(C)(C)C(=O)N2C,2,-3,-2,0,.,.
O=C(NCCO)C1CCCN(c2cccc3c2C(=O)N(C2CCCCCCC2)C3=O)C1 (configuration not stated),5.8*,-2,-1,0,0,8
CCN(CC)CCNC(=O)C1CCN(c2nc3ccc(OC)cc3s2)CC1,1,19,2,0,.,.
CCC(C(=O)NCCCN1CCOCC1)n1ncn2c(cc3occc32)c1=O (configuration not stated),9.9*,11,0,0,1,7
Cc1cnc(Nc2cnccn2)nc1NCCOc1ccccc1,0,-5,7,0,.,.
COc1cc(-c2c(C#N)c(N)nc3sc(C#N)c(N)c23)cc(OC)c1OC,11*,1,-14,0,0,3
Cc1cc2nnc(SCC(=O)Nc3sc4c(c3C#N)CCC(C)C4)n2c2ccccc12 (configuration not stated),5.3*,22,3,0,0,4
CCOC(=O)C1CCN(C(=O)c2cc(S(=O)(=O)N3CCCC3)cn2C)CC1,0,8,8,0,.,.
CCN(CC)c1ccc(Nc2nc(Nc3ccc(N(CC)CC)cc3)nc(Sc3nc4ccccc4s3)n2)cc1,2,8,-6,0,.,.
SMILES,GPR151 activ,MITF primary,TEAD-YAP inh,FBW7 activator,GPR151 conf act,GPR119 counter
Cc1ccc(C(=O)CC(=O)C(=O)Nc2ncccc2O)c(C)c1,8.3*,-24,5,-1,0,9
Cc1ccc(-n2c(C)cc(/C=N/Nc3ccccn3)c2C)cc1,5.5*,2,-19,0,0,9
COc1ccc(OC)c(C2=NNC(=NCc3ccc4c(c3)OCO4)SC2)c1,5.6*,-4,-5,0,1,10
COC(=O)c1cc(CNC(=O)COc2ccccc2)cc(NC(=O)Cn2cccn2)c1,-1,-19,-7,0,.,.
CCCOC(=O)C1=C(C)NC(=O)NC1c1cc(OC)c(OC)c(OC)c1 (configuration not stated),1,0,1,0,.,.
Fc1ccc(C2CC(c3ccc(Br)cc3)=NN2c2nc(-c3ccccc3)c3cc(Br)ccc3n2)cc1 (configuration not stated),5.8*,-2,5,0,0,2
O=[N+]([O-])c1ccccc1S(=O)(=O)N1CCN(Cc2ccsc2)CC1,0,40,5,0,.,.
c1ccc(NC2=NCCC2)cc1,7.1*,-1,8,0,0,-6
CC(C)CC(=O)N1CCC(n2nnc3ccccc3c2=O)CC1,6.0*,27,0,1,1,5
COc1ccc(CCNc2cc(-c3ccc(N4CCN(C)CC4)cc3)ncn2)cc1,6.9*,14,-16,0,0,1
CN(Cc1ccsc1)C(=O)CC1C(=O)NCCN1Cc1ccoc1 (configuration not stated),0,6,6,0,.,.
COc1ccc(C(=O)N/N=C/c2ccco2)cc1,6.9*,21,-32,0,0,-7
N#Cc1cccc(-c2ccnc(Nc3ccc(S(N)(=O)=O)cc3)n2)c1,1,1,-4,0,.,.
O=C(Nc1nc(-c2ccncc2)cs1)c1ccccc1I,6.3*,-1,-15,0,1,11
Clc1ccc(Cn2cc(/C=N/n3cnnc3)c3ccccc32)cc1,6.2*,1,10,0,0,-2
COc1ccc(/C(O)=C2\C(=O)C(=O)N(c3ccc(C(=O)O)cc3)C2c2ccccc2)cc1 (configuration not stated),9.3*,31,-35,0,0,11
CN(C)c1ccc(/C=C(/NC(=O)c2ccccc2)C(=O)N2CCCCC2)cc1,1,6,4,0,.,.
CCOc1ccccc1NC(=O)CCNc1c(N2CCCC2)c(=O)c1=O,-2,-12,3,0,.,.
Cc1nccn1CCN(C)c1nc2nonc2nc1NCc1ccccc1,12*,7,2,0,0,2
COc1ccc(Cl)cc1NC(=O)Nc1cccc([N+](=O)[O-])c1C,8.3*,18,8,0,2,-1
CCOc1ccc2c(=O)c(-c3ccc(Br)cc3)coc2c1,-2,3,-32,0,.,.
O=C(Cn1c(SCc2ccccc2)nc2ccccc21)N1CCCCC1,0,1,-7,0,.,.
Cc1ccccc1NC(=O)Cn1nc(C)n2cccc2c1=O,8.6*,7,4,0,-1,-12

# Screens (PubChem BioAssay)
